# Experimental data as given in PubChem BioAssay (NCATS).
# Inconclusive results are not listed. Active and inactive are the calls of the source. Unless noted, the call rests on the fitted dose curve; in most records, active means well fitted curve in the direction sought with a large enough effect; inconclusive means small, poorly fitted or top-dose-only effect, or another doubt; inactive means no such curve, though single readings can be large; an effect the other way counts as inactive or inconclusive.
# Assays:
# [1] = A2780 Cisplatin Sensitive Ovarian Cancer Cell Toxicity qHTS against the NCATS CANVASS Library (AID 1347353); further: nearly all actives have a fitted effect of over 60% in size
# In short: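 A2780 cisplatin-sensitive cells (750 per well) were seeded, left 4 h at 37 °C, then pin-dosed in an 11-point series. After 72 h at 37 °C/5% CO2, viability was measured as ATPLite luminescence.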
# [2] = qHTS for ATAD5 Antagonist screened against the NCATS CANVASS Library (AID 1347370);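 further: HEK293T cells carrying an ATAD5 luciferase reporter co-treated with 10 µM 5-fluorouridine; nearly all actives have a fitted effect of over 65% in size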
# In short: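 HEK293T cells with a stably integrated ATAD5-controlled luciferase reporter were exposed to compounds (11-pt) alongside 10 uM 5-fluorouridine as ATAD5 stabilizer for 16hr at 37C. Viability was read by CellTiter-Fluor fluorescence, then ATAD5 by luminescence.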
# [3] = qHTS for inhibitors of ER calcium dysfunction: SERCaMP assay screened against the NCATS CANVASS Library (AID 1347393);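 further: lower secreted reporter signal means inhibitor of ER calcium depletion; nearly all actives have a fitted effect of over 40% in size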
# In short: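 qHTS in SH-SY5Y reporter cells: 16 h compound pretreatment, 4 h thapsigargin, then secreted Gaussia luciferase measured by luminescence.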
# [4] = molecular target: N-terminal Xaa-Pro-Lys N-methyltransferase 1 (Homo sapiens) (UniProt Q9BV86); test: Confirmatory qHTS for Inhibitors of N-terminal methyltransferase 1 (NTMT1): MTaseGlo Assay (AID 1645874); conditions: NTMT1 enzyme, MTase-Glo SAH luminescence; further: potency means the concentration at half of the fitted maximal effect; nearly all actives have a fitted effect of over 65% in size
# In short: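 NTMT1 (125 nM) preincubated 15 min with compound and 100 uM SAM, then 1 uM SPKRIA peptide added for 30 min at room temperature. SAH detected by MTase-Glo luminescence; normalized to no-enzyme and DMSO controls, fitted to 4-parameter Hill.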
# [5] = G06 Cancer Cell Toxicity qHTS against the NCATS CANVASS Library (AID 1347368); further: potency means the concentration at half of the fitted maximal effect; nearly all actives have a fitted effect of over 60% in size
# In short: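 G06 dog glioma cells seeded at 500 cells/well were exposed to compounds (11-point qHTS series) for 72 hr at 37C, 5% CO2; viability read as ATP content by CellTiterGlo luminescence.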
# Furin (Homo sapiens) = Furin (Homo sapiens) (UniProt P09958); test: Furin counterscreen qHTS for Zika virus inhibitors (AID 1347149);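 further: purified recombinant full-length human furin enzyme at 5 nM; fluorescence gain from furin cutting a BOC-RVRR-AMC peptide substrate over 15 min; top concentration of the series differs between compounds; nearly all actives have a fitted effect of over 70% in size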
# In short: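 Fluorogenic cleavage of BOC-RVRR-AMC (2 microM final, Km ~15 µM) was monitored (ex 340, em 450 nm) at 37C after 15 min RT preincubation of 5 nM furin with compounds in HEPES pH 7.0 buffer with CaCl2 and Triton X-100. Percent inhibition was fitted to a 4-parameter Hill curve.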
# [6] = tested on: Zika virus NS2B-NS3 protease (unlinked complex); test: Confirmatory screen GU AMC qHTS for Zika virus inhibitors (AID 1347153); further: nearly all actives have a fitted effect of over 70% in size
# In short: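 Unlinked NS2B-NS3 complex (25 nM) in 10 mM Tris-HCl pH 8.0, 0.01% Tween 20 preincubated 15 min with compound, then 10 microM Bz-Nle-KRR-AMC (Km 18.3 µM). Fluorescence change over 15 min, normalized, Hill-fitted.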
# [7] = qHTS assay to identify inhibitors of the type 1 interferon - major histocompatibility complex class I in skeletal muscle: Counter screen cell viability and HiBit confirmation (AID 1347412); conditions: iHSKM muscle cells + IFN-b, HiBiT or CellTiter-Glo, 24 h; Potency: HiBiT; Viability, at 45.9 µM (top of the series); further: nearly all actives have a fitted effect of over 60% in size
# In short: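 CRISPR HLA-B*08:01-HiBit immortalized human myoblasts (C25cl48) stimulated with 4 ng/ml IFN-beta and compounds (12-point 1:3, top 46 uM final) for 24 h at 37 C. Duplicate plates read by HiBit lytic luminescence or CellTiter Glo ATP.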
# [8] = Confirmatory qHTS for VERO E6 Cytotoxicity Assay: Counterscreen for SARS-CoV-2 CPE Assay (AID 1508605; calls by dose curve; further: nearly all actives have a fitted effect of over 60% in size)
# [9] = NCATS anti-infectives library activity on HEK293 viability as a counter-qHTS vs the C. elegans viability qHTS (AID 1745854); further: potency means the concentration at half of the fitted maximal effect
# In short: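 HEK293 cells, 1500 per well, exposed 24 hr at 37C in 5% CO2 to compounds in a 1:5 titration, up to 41.7 uM final. Viability read as CellTiter-Glo luminescence after 10 min at room temperature.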
# [10] = NCATS anti-infectives library activity on the primary C. elegans qHTS viability assay (AID 1745855; calls by dose curve; further: potency means the concentration at half of the fitted maximal effect)
# In short: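 Viability is taken from GFP fluorescence of PE254-GFP-FLuc C. elegans imaged by laser cytometry over 7 days. Ten L1 worms per well grow at 21 °C on TOP10 E. coli capsules with titrated compound; levamisole marks toxicity.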
# [11] = Confirmatory qHTS to identify inhibitors of SARS-CoV-2 cell entry (AID 1645844; calls by dose curve; further: potency means the concentration at half of the fitted maximal effect; nearly all actives have a fitted effect of over 45% in size)
# In short: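 HEK293-ACE2 cells (Expi293F stably expressing human ACE2) were pretreated with compounds for 1 hr at 37C, then infected with MLV-based particles carrying Wuhan-Hu-1 spike (C-terminal 19-aa truncation). Luciferase luminescence read after 48 hr; normalized to spike PP (100%) and bald PP (0%).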
# [12] = VSVG counterscreen qHTS to identify inhibitors of SARS-CoV-2 cell entry (AID 1645847; calls by dose curve; further: potency means the concentration at half of the fitted maximal effect; nearly all actives have a fitted effect of over 65% in size)
# In short: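 HEK293-ACE2 cells (Expi293F, human ACE2) pretreated 1 h with compound, then infected with MLV-based VSV-G pseudotyped particles for 48 h at 37 C; luciferase luminescence normalized to VSV-G PP and bald PP wells.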
# [13] = tested on: Zika virus NS2B-NS3 protease (linked); test: 384 well plate NINDS AMC confirmatory qHTS for Zika virus inhibitors (AID 1347163); conditions: Recombinant NS2B-NS3 protease, Ac-VKTGKR-AMC fluorescence; further: potency means the concentration at half of the fitted maximal effect; nearly all actives have a fitted effect of over 50% in size
# In short: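 Linked protease 5/30/60 nM final; cpds up to 1 mM final, ~15 min preinc. Substrate Ac-VKTGKR-AMC 30 microM final. RT, dark, 25 min; FI ex 355/em 460; normalized to no-enzyme/no-inhibitor ctrls.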
# [14] = tested on: Zika virus NS2B-NS3 protease (linked construct); test: 384 well plate NINDS Rhodamine confirmatory qHTS for Zika virus inhibitors (AID 1347164);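 further: fluorescence from protease cleavage of Ac-LKRR-rhodamine 110 substrate; potency means the concentration at half of the fitted maximal effect; nearly all actives have a fitted effect of over 65% in size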
# In short: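 Linked NS2B-NS3 protease (final 5, 30 or 60 nM) preincubated ~15 minutes with compounds, then 10 microM Ac-LKRR-Rhodamine 110 added. Fluorescence (485/538 nm) read after 25 minutes at room temperature, normalized to no-enzyme and no-inhibitor controls.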
# [15] = Tertiary RLuc qRT-PCR qHTS assay for Zika virus inhibitors (AID 1347169); further: potency means the concentration at half of the fitted maximal effect; nearly all actives have a fitted effect of over 55% in size
# In short: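 Vero cells (1,000/well) infected with recombinant ZIKV-RLuc (Cambodian) at MOI 1-2 after compound addition, 48-72 hrs at 37 degrees C. Live-cell Renilla luciferase substrate added; luminescence read after 1-1.5 hrs.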
# HEK293T = test: qHTS assay to identify novel small-molecules to repurpose for Merkel cell carcinoma treatment (AID 1296009); conditions: MCC and control cell lines, CellTiter-Glo viability, 72 h; at 44.8 µM (top of the series) unless noted; further: nearly all actives have a fitted effect of over 60% in size
# In short: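 Cells exposed to NPC (8-point) and MIPE (11-point) compound dilutions for 72 hr at 37 degree celsius; viability read by CellTiter-Glo luminescence, normalized to no-cell and DMSO in-plate controls.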
# [16] = molecular target: Estrogen receptor (Homo sapiens) (UniProt P03372); test: qHTS assay for small molecule agonists of estrogen receptor alpha signaling (AID 588514; calls by dose curve; further: potency means the concentration at half of the fitted maximal effect; nearly all actives have a fitted effect of over 70% in size)
# In short: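 ER-alpha-UAS-bla GripTite HEK 293 cells in medium with 2% charcoal/dextran-treated FBS were treated with compound titrations at 37 C for 18 hrs; beta-lactamase reporter read by CCF4 fluorescence after 2 hrs at RT.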
# [17] = molecular target: Bile acid receptor (Homo sapiens) (UniProt Q96RI1); test: qHTS assay for small molecule agonists of farnesoid X receptor signaling (AID 588527; calls by dose curve; further: potency means the concentration at half of the fitted maximal effect); conditions: HEK293T FXR-UAS-bla, beta-lactamase ratio, 16 h; activation: stronger effect = higher value
# In short: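 FXR-UAS-bla HEK293T cells (10% dialyzed FBS) preincubated 5-7 h at 37 C, then compounds at up to 92 uM for 16 h at 37 C. CCF4 beta-lactamase read-out after 2 h RT. Normalized to chenodeoxycholic acid (100 uM) and DMSO; Hill fit gave EC50 and efficacy.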
# [18] = molecular target: Glucocorticoid receptor (Homo sapiens) (UniProt P04150); test: qHTS assay for small molecule antagonists of glucocorticoid receptor signaling (AID 588533; active means well fitted inhibition curve with a large enough effect in the signal ratio, with a control signal flat, not every such curve was filed as active; the % refers to the signal ratio;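 further: cells stimulated with 2 nM dexamethasone as agonist; potency means the concentration at half of the fitted maximal effect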)
# In short: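 Antagonist-mode qHTS: compound titrations added to GRE-bla HeLa cells, then dexamethasone 2 nM final; 18 h, 37 C. CCF4 FRET fluorescence normalized to dexamethasone and DMSO; IC50 from Hill fit.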
# Sequence of Bile acid receptor (Homo sapiens) (Q96RI1 whole entry, looked up): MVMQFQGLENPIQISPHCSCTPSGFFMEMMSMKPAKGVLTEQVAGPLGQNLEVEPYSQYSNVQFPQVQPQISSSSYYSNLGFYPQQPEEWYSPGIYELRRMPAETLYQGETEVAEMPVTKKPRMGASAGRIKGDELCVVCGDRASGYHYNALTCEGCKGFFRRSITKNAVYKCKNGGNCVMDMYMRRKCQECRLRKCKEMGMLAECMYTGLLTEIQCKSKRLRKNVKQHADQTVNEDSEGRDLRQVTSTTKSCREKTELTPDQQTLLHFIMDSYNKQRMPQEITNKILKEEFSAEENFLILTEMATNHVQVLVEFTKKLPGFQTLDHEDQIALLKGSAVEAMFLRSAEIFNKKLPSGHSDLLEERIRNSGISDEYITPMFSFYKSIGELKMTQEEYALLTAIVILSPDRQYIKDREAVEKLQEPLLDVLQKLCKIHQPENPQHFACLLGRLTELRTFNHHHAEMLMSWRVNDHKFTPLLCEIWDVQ
# Sequence of Glucocorticoid receptor (Homo sapiens) (P04150 whole entry, looked up): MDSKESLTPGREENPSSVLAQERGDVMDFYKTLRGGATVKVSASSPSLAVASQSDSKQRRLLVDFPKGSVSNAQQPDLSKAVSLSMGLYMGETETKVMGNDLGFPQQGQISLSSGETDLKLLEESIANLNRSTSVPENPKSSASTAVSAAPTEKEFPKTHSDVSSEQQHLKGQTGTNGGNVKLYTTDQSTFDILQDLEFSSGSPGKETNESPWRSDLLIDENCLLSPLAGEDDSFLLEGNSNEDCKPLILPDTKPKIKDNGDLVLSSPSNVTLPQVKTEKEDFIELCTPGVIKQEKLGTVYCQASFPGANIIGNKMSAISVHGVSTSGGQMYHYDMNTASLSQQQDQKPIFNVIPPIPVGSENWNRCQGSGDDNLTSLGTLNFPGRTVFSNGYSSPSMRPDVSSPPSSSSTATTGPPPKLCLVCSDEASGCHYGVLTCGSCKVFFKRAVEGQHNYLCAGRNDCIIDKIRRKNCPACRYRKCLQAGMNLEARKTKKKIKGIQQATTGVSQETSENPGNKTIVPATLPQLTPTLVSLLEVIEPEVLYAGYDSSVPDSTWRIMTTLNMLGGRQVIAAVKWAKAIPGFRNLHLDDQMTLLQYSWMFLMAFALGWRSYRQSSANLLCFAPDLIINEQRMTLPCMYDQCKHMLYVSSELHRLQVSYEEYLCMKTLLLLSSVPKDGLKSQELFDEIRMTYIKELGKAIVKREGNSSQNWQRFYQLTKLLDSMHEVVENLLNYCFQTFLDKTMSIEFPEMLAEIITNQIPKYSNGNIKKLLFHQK
# Sequence of Furin (Homo sapiens) (P09958 whole entry, looked up): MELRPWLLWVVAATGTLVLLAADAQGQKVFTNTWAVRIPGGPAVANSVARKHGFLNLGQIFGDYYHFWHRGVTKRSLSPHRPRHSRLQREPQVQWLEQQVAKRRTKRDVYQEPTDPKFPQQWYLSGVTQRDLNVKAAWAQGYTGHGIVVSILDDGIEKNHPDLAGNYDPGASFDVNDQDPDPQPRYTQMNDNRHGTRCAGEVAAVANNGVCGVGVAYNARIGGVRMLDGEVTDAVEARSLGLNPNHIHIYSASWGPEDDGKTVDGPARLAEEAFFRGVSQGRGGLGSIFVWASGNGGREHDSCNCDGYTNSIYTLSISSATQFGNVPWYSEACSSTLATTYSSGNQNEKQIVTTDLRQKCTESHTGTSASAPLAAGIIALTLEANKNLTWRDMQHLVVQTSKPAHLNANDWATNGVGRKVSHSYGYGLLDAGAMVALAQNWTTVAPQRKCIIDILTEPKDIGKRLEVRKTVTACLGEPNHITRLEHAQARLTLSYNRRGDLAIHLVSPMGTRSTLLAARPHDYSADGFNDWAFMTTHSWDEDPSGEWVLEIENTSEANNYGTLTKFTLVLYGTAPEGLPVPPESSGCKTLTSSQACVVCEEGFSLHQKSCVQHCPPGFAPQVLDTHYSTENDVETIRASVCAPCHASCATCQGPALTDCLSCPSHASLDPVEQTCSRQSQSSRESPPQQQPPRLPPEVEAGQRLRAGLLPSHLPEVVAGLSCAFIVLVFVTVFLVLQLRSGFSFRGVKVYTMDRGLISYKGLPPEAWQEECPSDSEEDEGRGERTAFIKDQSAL
# Sequence of N-terminal Xaa-Pro-Lys N-methyltransferase 1 (Homo sapiens) (Q9BV86 whole entry, looked up): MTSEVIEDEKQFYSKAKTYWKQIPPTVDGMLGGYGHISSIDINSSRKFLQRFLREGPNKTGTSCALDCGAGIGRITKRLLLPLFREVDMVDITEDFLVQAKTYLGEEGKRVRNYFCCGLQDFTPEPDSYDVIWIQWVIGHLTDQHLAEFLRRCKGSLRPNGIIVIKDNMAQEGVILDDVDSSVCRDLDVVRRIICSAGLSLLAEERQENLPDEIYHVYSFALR
# Sequence of Estrogen receptor (Homo sapiens) (P03372 whole entry, looked up): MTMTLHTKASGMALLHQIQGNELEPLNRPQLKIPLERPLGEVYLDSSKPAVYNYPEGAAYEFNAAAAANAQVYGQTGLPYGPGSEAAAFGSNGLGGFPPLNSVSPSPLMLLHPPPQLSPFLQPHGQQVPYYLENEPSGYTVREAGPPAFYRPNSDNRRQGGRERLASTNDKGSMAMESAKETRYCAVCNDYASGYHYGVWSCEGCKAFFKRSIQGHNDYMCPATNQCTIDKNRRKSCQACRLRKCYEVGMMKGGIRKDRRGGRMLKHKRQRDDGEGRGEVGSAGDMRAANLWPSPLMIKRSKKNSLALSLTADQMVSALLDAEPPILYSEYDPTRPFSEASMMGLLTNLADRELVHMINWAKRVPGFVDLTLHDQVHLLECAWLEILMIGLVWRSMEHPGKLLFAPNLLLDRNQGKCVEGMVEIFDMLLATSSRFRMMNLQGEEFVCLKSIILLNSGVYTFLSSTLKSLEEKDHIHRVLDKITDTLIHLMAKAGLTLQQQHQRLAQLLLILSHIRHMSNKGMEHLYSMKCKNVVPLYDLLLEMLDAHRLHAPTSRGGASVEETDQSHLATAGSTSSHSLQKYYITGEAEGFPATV
structure (smiles),measurement,setting,value
C/C=C1/CN2CC[C@]34C(=Nc5ccccc53)[C@@H]2C[C@@H]1[C@H]4C(=O)OC,Potency,[1],inactive
same,Potency,[2],inactive
same,Potency,[3],inactive
C[C@H]1CCC[C@H](O)CCC/C=C/c2cc(O)cc(O)c2C(=O)O1,Potency,[4],1 µM (active)
CN1C(=O)[C@]23CC4C(C)(C)[C@@]5(C[C@@]41CN2CC[C@@]3(C)O)C(=O)Nc1c5ccc2c1OC=CC(C)(C)O2 (stereo partly drawn),Potency,[5],7.43 µM (active)
CC/C=C/C=C/C1(C)OC(OC)=C(C(=O)C2C(C)C(=O)c3cc(OC)c(O)c(O)c3C2(C)O)C1=O (stereo not drawn),Potency,Furin (Homo sapiens),inactive
same,Potency,[6],inactive
C[C@H](Nc1ncnc2nc[nH]c12)c1nc2ccc(F)cc2c(=O)n1-c1ccccc1,Potency,[7],inactive
COc1ccc(CCNCc2ccc(OC)c3ccccc23)cc1,Potency,[8],inactive
CN1CN(c2ccccc2)C2(CCN(CCCC(=O)c3ccc(F)cc3)CC2)C1=O,Potency,[8],inactive
CC[C@H]1/C=C\C=C/C[C@@H](C)[C@H](O)[C@@](C)(O)C(=O)[C@@H](C)[C@H](O)[C@@H](C)C(=O)[C@@H](C)[C@H](O)[C@@H](C)/C=C\C(=O)O[C@@H]2[C@H](C)[C@H](CC1)O[C@]1(CC[C@H](C)[C@H](C[C@@H](C)O)O1)[C@H]2C,Potency,[9],15.8 µM (active)
same,Potency,[10],5.78 µM (active)
Cc1sc2c(c1C)C(c1ccc(Cl)cc1)=N[C@@H](CC(=O)Nc1ccc(O)cc1)c1nnc(C)n1-2,Potency,[9],inactive
same,Potency,[7],inactive
C/C(=C\c1csc(C)n1)[C@@H]1C[C@@H]2O[C@@H]2CCC[C@H](C)[C@H](O)[C@@H](C)C(=O)C(C)(C)[C@@H](O)CC(=O)O1,Potency,[11],0.121 µM (active)
same,Potency,[12],0.0541 µM (active)
CC(C)=CCC[C@]1(C)C=Cc2c(O)c3c(c(CC=C(C)C)c2O1)O[C@]12C(=C[C@@H]4CC1C(C)(C)O[C@@]2(C/C=C(/C)C(=O)O)C4=O)C3=O,Potency,[13],1 µM (active)
same,Potency,[14],7.08 µM (active)
same,Potency,[15],2.94 µM (active)
CN(CC[C@H](N)CC(=O)N[C@H]1C=C[C@@H](n2ccc(N)nc2=O)O[C@@H]1C(=O)O)C(=N)N,outcome,HEK293T,inactive [at 9.27 µM]
C[C@@H]1Cc2c(Cl)cc(C(=O)N[C@@H](Cc3ccccc3)C(=O)O)c(O)c2C(=O)O1,Potency,[16],44.7 µM (active)
same,Potency,[17],44.7 µM (active)
same,Potency,[18],0.891 µM (active)
